Laboratory results from PubChem BioAssay (NCI).
This is part of a sample that, as a whole, favours compounds with a hit. Of some 83,000 tested, about 20% had one in any assay.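 Percent growth is the endpoint: 0 to 100 indicates growth inhibition (40 means 60% inhibition), 0 means no net growth, and negative values indicate cell death.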 Active and inactive are the calls of the source. Rule for the calls: active = growth percent below 10; inactive = the rest.

What was measured:
Experiment in all cases: NCI-60 one-dose screen, 48 h (100 = growth as untreated, 0 = no growth, -100 = all killed)
Details in all cases: 10 µM unless noted
T-47D breast = system: T-47D breast
BT-549 breast = system: BT-549 breast
MDA-MB-435 melanoma = system: MDA-MB-435 melanoma
SW-620 colon = system: SW-620 colon
MCF7 breast = system: MCF7 breast
HCT-116 colon = system: HCT-116 colon
HCC-2998 colon = system: HCC-2998 colon
KM12 colon = system: KM12 colon

Measured: growth

COc1ccc(C2=NN(c3nc(-c4ccc(OC)cc4)c(C#N)c(=O)n3C)C(=O)CC2)cc1
inactive: T-47D breast 92.4% | BT-549 breast 107% | MDA-MB-435 melanoma 109% | SW-620 colon 108% | MCF7 breast 92% | HCT-116 colon 97.4% | HCC-2998 colon 91.8% | KM12 colon 107%

COC(=O)[C@]12CC[C@@H](C(=O)/C=C/c3cccnc3)[C@@H]1[C@H]1CC[C@@H]3[C@@]4(C)C/C(=C/c5cccnc5)C(=O)C(C)(C)[C@@H]4CC[C@@]3(C)[C@]1(C)CC2
active: T-47D breast -43.6% | BT-549 breast -92.1% | MDA-MB-435 melanoma -69.7% | SW-620 colon -67.3% | MCF7 breast -54.2% | HCT-116 colon -87.4% | HCC-2998 colon -55.5% | KM12 colon -75%

COc1cccc(-c2nn(-c3ccccc3)cc2-c2ccnc(NCCNS(=O)(=O)c3cccc(F)c3)c2)c1
active: T-47D breast 6.41%
inactive: BT-549 breast 46.9% | MDA-MB-435 melanoma 20% | SW-620 colon 46% | MCF7 breast 14.1% | HCT-116 colon 21.4% | HCC-2998 colon 17.1% | KM12 colon 19.6%

COc1cnc2c(c1)C(=O)c1c-2n(CCCN2CCN(CCO)CC2)c(=O)c2cc([N+](=O)[O-])ccc12
inactive: T-47D breast 64.4% | BT-549 breast 65.6% | MDA-MB-435 melanoma 40.8% | HCC-2998 colon 80% | KM12 colon 32.4%
active: SW-620 colon -48.8% | MCF7 breast -6.37% | HCT-116 colon -87.6%

N#C/C(=C\c1ccc(-c2ccc(Br)cc2)o1)c1nc(-c2ccco2)cs1
inactive: BT-549 breast 98% | MDA-MB-435 melanoma 98.2% | SW-620 colon 95.6% | MCF7 breast 15.4% | HCT-116 colon 95.6% | HCC-2998 colon 34.1% | KM12 colon 59.4%
active: T-47D breast -26.4%

C=C1CC[C@@H](C(=O)OC)Cc2nc(C)ccc21
inactive: T-47D breast 99% | BT-549 breast 122% | MDA-MB-435 melanoma 103% | SW-620 colon 102% | MCF7 breast 98% | HCT-116 colon 110% | HCC-2998 colon 101% | KM12 colon 108%

Cc1ccc(C)c2c1CCC2C(C)C (stereo not given)
inactive: T-47D breast 91.2% | BT-549 breast 100% | MDA-MB-435 melanoma 108% | SW-620 colon 106% | MCF7 breast 107% | HCT-116 colon 96% | HCC-2998 colon 101% | KM12 colon 101%

CC/C(=N/NC(N)=O)c1ccccc1
inactive: T-47D breast 110% | BT-549 breast 102% | MDA-MB-435 melanoma 110% | SW-620 colon 105% | MCF7 breast 97% | HCT-116 colon 109% | HCC-2998 colon 103% | KM12 colon 111%

Cn1c2ccccc2c2c3c(c4c5cccnc5[nH]c4c21)C(=O)N(O)C3=O
inactive: T-47D breast 16.4% | BT-549 breast 44.6% | MDA-MB-435 melanoma 64.3% | SW-620 colon 45.4% | MCF7 breast 12.9% | HCT-116 colon 36.3% | HCC-2998 colon 54.4% | KM12 colon 65.9%

NNC(=O)c1nc2ccccc2[nH]1
inactive: T-47D breast 89.8% | BT-549 breast 95.4% | MDA-MB-435 melanoma 109% | SW-620 colon 105% | MCF7 breast 104% | HCT-116 colon 91.3% | HCC-2998 colon 104% | KM12 colon 102%

CCN1CCN(C(=O)[C@]23CCC(C)(C)C[C@H]2C2=CC[C@@H]4[C@@]5(C)CC/C(=N/O)C(C)(C)[C@@H]5CC[C@@]4(C)[C@]2(C)CC3)CC1
inactive: T-47D breast 36.6% | BT-549 breast 87.2% | MDA-MB-435 melanoma 66.1% | SW-620 colon 22.4% | MCF7 breast 37.5% | HCT-116 colon 19% | HCC-2998 colon 90.4% | KM12 colon 72.1%

Cn1c2c(Cl)c(Cl)ccc2c2c(C#N)c[nH]c(=O)c21
inactive: T-47D breast 102% | BT-549 breast 120% | MDA-MB-435 melanoma 115% | SW-620 colon 106% | MCF7 breast 96.5% | HCT-116 colon 92.7% | HCC-2998 colon 97.2% | KM12 colon 111%

O=Cc1nc2ccccc2[nH]1
inactive: T-47D breast 91.9% | BT-549 breast 101% | MDA-MB-435 melanoma 107% | SW-620 colon 101% | MCF7 breast 96.4% | HCT-116 colon 88.5% | HCC-2998 colon 107% | KM12 colon 99.8%

CCOC(=O)N1CCN(CCCCOc2ccc(C(C)(C)CC)cc2)CC1
inactive: T-47D breast 79.7% | BT-549 breast 82.3% | MDA-MB-435 melanoma 105% | SW-620 colon 101% | MCF7 breast 103% | HCC-2998 colon 107% | KM12 colon 95.6%

O=C1c2ccccc2NC(c2cn(-c3ccccc3)nc2-c2cccs2)N1Cc1ccccc1 (stereo not given)
inactive: T-47D breast 54.9% | BT-549 breast 88.5% | MDA-MB-435 melanoma 97.5% | SW-620 colon 97.3% | MCF7 breast 72% | HCT-116 colon 65.9% | HCC-2998 colon 95.1% | KM12 colon 83.7%

Cc1ccc(N(CC(=O)Nc2ccc(S(=O)(=O)NC3CCN(C)CC3)cc2)S(=O)(=O)c2ccc(Cl)cc2)cc1
inactive: T-47D breast 58.4% | BT-549 breast 86.6% | SW-620 colon 10.1% | MCF7 breast 39% | HCT-116 colon 47.6% | HCC-2998 colon 30.4% | KM12 colon 61.2%
active: MDA-MB-435 melanoma -44.3%

CCC1C(=O)COC1=O (stereo not given)
inactive: T-47D breast 71.6% | BT-549 breast 95.9% | MDA-MB-435 melanoma 103% | SW-620 colon 98% | MCF7 breast 94.8% | HCT-116 colon 85.8% | HCC-2998 colon 107% | KM12 colon 101%

CC1(C)C(=O)/C(=C\c2cccnc2)C[C@]2(C)[C@H]3CC[C@@H]4[C@@H](C(=O)/C=C/c5ccncc5)CC[C@@]4(C)[C@]3(C)CC[C@@H]12
inactive: T-47D breast 16.9% | MCF7 breast 26.2% | HCC-2998 colon 59.7%
active: BT-549 breast 8.03% | MDA-MB-435 melanoma -11.4% | SW-620 colon 8.95% | HCT-116 colon -86.9% | KM12 colon -20.9%

CCCCCCCC(=O)SCC/C=C/[C@@H]1CC(=O)NCc2cccc(n2)CN(Cc2ccc(Cl)cc2)CC(=O)N[C@@H](C(C)C)C(=O)O1
active: MDA-MB-435 melanoma 6.92% | MCF7 breast 9.09% | HCT-116 colon -1.93% | HCC-2998 colon -24.2% | KM12 colon 5.69%
inactive: T-47D breast 30.9% | BT-549 breast 38.8% | SW-620 colon 16.7%

C#CCC(C)(O)/C=C/C1=C(C)CCCC1(C)C (stereo not given)
inactive: T-47D breast 83% | BT-549 breast 87.6% | MDA-MB-435 melanoma 103% | SW-620 colon 104% | MCF7 breast 97.6% | HCT-116 colon 82.6% | HCC-2998 colon 106% | KM12 colon 97.6%

COc1cc(/C=C/c2cc(/C=C/c3ccc(O)c(OC)c3)n(-c3ccccc3)c(=O)n2)ccc1O
inactive: T-47D breast 71.4% | BT-549 breast 56.9% | MDA-MB-435 melanoma 73.1% | SW-620 colon 78.4% | MCF7 breast 40.8% | HCT-116 colon 55.6% | HCC-2998 colon 104% | KM12 colon 63.2%

CCCCC[C@H]1C/C=C2/C(=O)C(Cl)=C[C@@H]2C/C=C\CCCC(=O)O1
active: T-47D breast -33.7% | BT-549 breast -77.3% | MDA-MB-435 melanoma -48.2% | SW-620 colon -48.8% | MCF7 breast 0.987% | HCT-116 colon -86.9% | HCC-2998 colon -68.7% | KM12 colon -33.9%

C=C1C(=O)O[C@H]2[C@H]1CC/C(COC(=O)N[C@H](Cc1c[nH]c3ccccc13)C(=O)OC)=C\CC[C@@]1(C)O[C@@H]21
active: T-47D breast -45.3% | SW-620 colon -1.92% | HCT-116 colon -58.2%
inactive: BT-549 breast 26.4% | MDA-MB-435 melanoma 54.8% | MCF7 breast 14.7% | HCC-2998 colon 101% | KM12 colon 92.6%

COC(=O)[C@]12CC[C@@H](C)[C@H](C)[C@@H]1C1=CC[C@@H]3[C@@]4(C)CC(=O)[C@H](OC(=O)c5ccco5)[C@@]5(C)COC(=C45)C[C@@]3(C)[C@]1(C)CC2
inactive: BT-549 breast 25.9% | MDA-MB-435 melanoma 21.4% | SW-620 colon 31.2% | MCF7 breast 15.7% | HCT-116 colon 16.4% | HCC-2998 colon 52.3% | KM12 colon 27.9%
active: T-47D breast 1.72%

COc1cc(-c2c(C#N)c(-c3cccs3)nc3c2c(-c2ccccc2)nn3-c2ccccc2)ccc1O
inactive: T-47D breast 56.8% | BT-549 breast 101% | MDA-MB-435 melanoma 74.8% | SW-620 colon 88% | MCF7 breast 76.4% | HCT-116 colon 56.8% | HCC-2998 colon 99.6% | KM12 colon 78.4%

Cc1cc2nc3c4cc([N+](=O)[O-])cc([N+](=O)[O-])c4n(CCN(C)C)c3nc2cc1C
inactive: T-47D breast 73.6% | BT-549 breast 90.7% | MDA-MB-435 melanoma 92.1% | SW-620 colon 45.6% | MCF7 breast 63.2% | HCT-116 colon 45.3% | HCC-2998 colon 88.2% | KM12 colon 77.1%

Fc1ccc(NCc2nnc(-c3ccc(Cl)cc3)o2)cc1
inactive: T-47D breast 57% | BT-549 breast 77.8% | MDA-MB-435 melanoma 94.8% | SW-620 colon 90.4% | MCF7 breast 55.2% | HCT-116 colon 53.7% | HCC-2998 colon 98% | KM12 colon 84.8%

Cc1cccc(C)c1NC(=O)CSC(=S)N1CCCCC1
inactive: T-47D breast 85.4% | BT-549 breast 105% | MDA-MB-435 melanoma 110% | SW-620 colon 103% | MCF7 breast 97.8% | HCT-116 colon 99.7% | HCC-2998 colon 100% | KM12 colon 97.8%

CCCCC(=O)OC1CCCCC1C (stereo not given)
inactive: T-47D breast 95.2% | BT-549 breast 85.2% | MDA-MB-435 melanoma 101% | SW-620 colon 105% | MCF7 breast 103% | HCC-2998 colon 111% | KM12 colon 99.2%
